PubChem BioAssay (NCATS)
Results filed as inconclusive are left out. A call without a number means that no potency is given here. The source made the active and inactive calls. The call rests on the fitted dose curve; in most records, active means well fitted inhibition curve with a large enough effect; inconclusive means small, poorly fitted or top-dose-only effect; inactive means flat fitted curve, though single readings scatter.

These compounds were tested against Ubiquitin carboxyl-terminal hydrolase 1 (Homo sapiens) (UniProt O94782) (assay: Inhibitors of USP1/UAF1: Pilot qHTS (AID 504865; further: nearly all actives have a fitted effect of over 35% in size)). Details: purified USP1/UAF1, Ub-rhodamine cleavage fluorescence; series mostly up to 114 µM.
Summary of the method: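 Enzyme-free wells gave the negative control, while test wells held 1nM USP1/UAF1 preincubated with compound for 15 min at room temperature. Ub-Rho at 150nM final started the reaction, and fluorescence at 480/540 nm was recorded kinetically.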
Potency means the concentration at half of the fitted maximal effect.

Sequence of Ubiquitin carboxyl-terminal hydrolase 1 (Homo sapiens) (O94782 whole entry, looked up): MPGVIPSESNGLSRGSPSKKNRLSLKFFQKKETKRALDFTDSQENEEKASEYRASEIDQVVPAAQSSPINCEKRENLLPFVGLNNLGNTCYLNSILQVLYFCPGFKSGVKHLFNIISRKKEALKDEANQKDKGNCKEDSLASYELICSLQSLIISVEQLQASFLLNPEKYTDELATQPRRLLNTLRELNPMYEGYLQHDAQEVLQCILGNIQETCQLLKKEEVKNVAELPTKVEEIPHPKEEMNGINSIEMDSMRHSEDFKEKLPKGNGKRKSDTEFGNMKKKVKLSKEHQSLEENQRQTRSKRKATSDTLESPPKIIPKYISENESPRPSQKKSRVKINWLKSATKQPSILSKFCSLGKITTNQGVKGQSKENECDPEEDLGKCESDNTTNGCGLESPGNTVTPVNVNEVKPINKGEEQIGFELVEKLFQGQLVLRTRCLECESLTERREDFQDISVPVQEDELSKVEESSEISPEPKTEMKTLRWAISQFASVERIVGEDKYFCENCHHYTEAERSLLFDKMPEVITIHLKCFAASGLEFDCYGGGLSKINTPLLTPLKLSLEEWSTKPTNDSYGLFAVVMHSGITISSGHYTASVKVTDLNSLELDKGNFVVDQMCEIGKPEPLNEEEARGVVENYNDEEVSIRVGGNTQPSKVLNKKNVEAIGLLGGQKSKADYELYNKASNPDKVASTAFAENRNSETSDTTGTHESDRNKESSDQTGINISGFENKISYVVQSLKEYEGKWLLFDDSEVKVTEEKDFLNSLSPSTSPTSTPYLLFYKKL

Row | Compound | Potency
1 | C[N+](C)(C)CCO | inactive
2 | Cc1ccc2c(Cl)cc(Cl)c(O)c2n1 | inactive
3 | O=C1NC(=O)/C(=C/c2ccc3c(c2)OC(F)(F)O3)S1 | inactive
4 | NC(N)=NCCCCN=C(N)N | inactive
5 | O=C(CCCCC(=O)Nc1c(I)cc(I)c(C(=O)O)c1I)Nc1c(I)cc(I)c(C(=O)O)c1I | inactive
6 | O=C1NC(c2cccc([N+](=O)[O-])c2)=CCN1c1ccccc1O | inactive
7 | Brc1ccc([C@H]2CN3CCSC3=N2)cc1 | inactive
8 | COc1ccccc1N1CCN(CCN2C(=O)CC3(CCCC3)CC2=O)CC1 | inactive
9 | Nc1ccc2cc3ccc(N)cc3nc2c1 | inactive
10 | Nc1ncnc2nc[nH]c12 | inactive
11 | COC(=O)C1=CO[C@@H](O)[C@@H]2C(CO)=CC[C@H]12 | inactive
12 | Nc1ncnc2n[nH]c(Nc3ccc(F)cc3)c12 | inactive
13 | Cn1cnc2c(NCc3ccccc3)nc(NCCO)nc21 | inactive
14 | N[C@@H](Cn1ccc(=O)c(O)c1)C(=O)O | inactive
15 | CCN(CC)CCNC(=O)c1ccc(NS(C)(=O)=O)cc1 | inactive
16 | CN1CCC(Nc2ncc3ncnc(Nc4ccc(F)c(Cl)c4)c3n2)CC1 | inactive
17 | CC(=O)OCC[N+](C)(C)C | inactive
18 | COc1cccc2c1[C@@H]1CN(CCCCn3c(=O)[nH]c4c(sc5ncc(-c6ccccc6)nc54)c3=O)C[C@@H]1CO2 | inactive
19 | CCCCCCCCCCCCCC[N+](C)(C)C | 50.1 µM (active)
20 | O=S(=O)(O)c1ccc2nc(-c3ccccc3)[nH]c2c1 | inactive
21 | CCOC(=O)NNc1nncc2ccccc12 | inactive
22 | CN(C(=O)C(Cl)Cl)c1ccc(OC(=O)c2ccco2)cc1 | inactive
23 | CN1CCCN(C(c2ccccc2)c2ccc(Cl)cc2)CC1 (stereo not drawn) | inactive
